Data taken from PubChem BioAssay (NCI).
About 83,000 compounds went through this panel and 20% of them were active in at least one assay; those are over-represented in the sample as a whole.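 A percent growth of 40 corresponds to 60% growth inhibition; 0 means no net growth; -100 means all cells died. Active threshold: below 10.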 Values without a mark were called inactive. Activity calls are given as the source filed them.

System: NCI-H23 lung
Test: NCI-60 one-dose screen, 48 h (100 = growth as untreated, 0 = no growth, -100 = all killed)
Details: 10 µM unless noted
Description: Growth inhibition of the NCI-H23 human Non-Small Cell Lung tumor cell line is measured as a screen for anti-cancer activity. Cells are grown in 96 well plates and exposed to the test compound for 48 hours. Compounds are tested at a single concentration, which is 10^-5 M for most compounds. The reported endpoint is percent growth (GI% or GIPRCNT), where numbers from 0 - 100% represent growth inhibition, and numbers from -100% - 0 represent cell death. For example, a value of 40 represents 60% growth inhibition. A value of 0 means no net growth occurred over the course of the experiment. A value of -40 indicates 40% of cells at the beginning of the experiment died by the end of the experiment. A value of -100 means all cells are dead at the end of the experiment.
NCI-60 Human Tumor Cell Lines Screen was performed using the standard one-dose NCI protocol, which is described in more detail at https://dtp.cancer.gov/discovery_development/nci-60/default.htm.
Compounds with GIPRCNT values below 10 were considered active. Activity score was based on GIPRCNT using the following formula: […]
Score is 0 for GIPRCNT values of 100 or above, 50 for GIPRCNT values of 0, and 100 for GIPRCNT values of -100.

Row | SMILES | growth
1 | Cc1cccc2c(=O)c3c(sc12)c(NCCCN)nc1ccccc13 | 47.8%
2 | O=S(=O)(Nc1ccccc1Cl)c1ccc(-c2cnc(C3CC3)o2)cc1 | 39.9%
3 | COC(=O)c1c2c(c(C)[n+]([O-])c1C)C(=O)C=C(NCc1cccc(OC)c1)C2=O | -69.2% (active)
4 | Cc1cc(=O)oc2c1ccc1oc(C(=O)c3ccccc3)c(C)c12 | 82.1%
5 | COc1ccc(C2SC(C)C(=O)N2CCc2cccs2)cc1OC (stereo not given) | 76.4%
6 | CCCOC(=O)c1ccc2c(c1)[N+](=O)C(C(=O)c1ccccc1)=C(C(F)(F)F)[N+]2=O | -75.6% (active)
7 | CCOC(=O)c1[nH]c2cc(Cl)ccc2c1[C@@H](C(=O)NC(C)(C)C)N(CC)C(=O)CCCCC#Cc1cccc2c1CN(C1CCC(=O)NC1=O)C2=O (stereo not given in full) | 59.4%
8 | COC(=O)c1c2c(c(C)[n+]([O-])c1C)C(=O)C=C(NCc1cccc(Cl)c1)C2=O | -63% (active)
9 | CC(=O)OC[C@]1(C)C=C2C(=O)[C@](C)(O)C3(CC3)C(C)=C2[C@H]1OC(C)=O | 75%
10 | Cl.Fc1c[c-]c(-c2ccccn2)c(F)c1.[Pt].c1ccc([PH+](CC[PH+](c2ccccc2)c2ccccc2)c2ccccc2)cc1 | -77.2% (active)
11 | COC(=O)c1c2c(c(C)[n+]([O-])c1C)C(=O)C=C(NCc1ccc(Cl)cc1)C2=O | -35.7% (active)
12 | O=C1/C(=C/c2ccccc2F)CNC/C1=C\c1ccccc1F | -48.3% (active)
13 | O=C(NC1CC1)c1cc2n(n1)CC(c1ccccc1)N2 (stereo not given) | 100%
14 | O=c1[nH]c(-c2ccncc2)nc2sc3c(c12)CCCCCC3 | 88.5%
15 | O=C(N/N=C(\CS(=O)(=O)c1ccccc1)c1cc2cc(Br)ccc2oc1=O)c1ccccc1 | 101%
16 | CCCCCCCC/C=C\CCCCCCCCOc1cccc(CC(=O)NCC[N+]2(C)CCOCC2)c1 | 90.4%
17 | CCCCCCCC/C=C\CCCCCCCCOc1cccc(CC(=O)NCC[N+]2(C)CCCCC2)c1 | 71.9%
18 | CCC12CCC3c4ccc(O)cc4CCC3C1CC(O)C2O (stereo not given) | 68%
19 | CCCCCCCC/C=C\CCCCCCCCOc1cccc(CC(=O)NCC[N+]2(C)CCCC2)c1 | 75.9%
20 | COc1ccc(OC)c(/C=C2\Oc3cc(O)ccc3C2=O)c1 | 96.1%

Row | SMILES | growth
21 | O=C1/C(=C/c2ccc([N+](=O)[O-])cc2)Oc2ccc(O)cc21 | 75.8%
22 | COCCOC1=C(Cl)C(=O)c2ccccc2C1=O | 29%
23 | Cc1c(C(=O)Nc2nc(-c3ccccc3)cs2)nnn1-c1ccccc1Br | 28.7% [50 µM]
24 | O=C1CCC(N2C(=O)c3cccc(NCCOCCOCCNC(=O)c4cc5c(o4)C(=O)c4ccccc4C5=O)c3C2=O)C(=O)N1 (stereo not given) | -53.9% (active)
25 | CN([N-]C(=O)CC(=O)[N-]N(C)C(=S)c1ccccc1)C(=S)c1ccccc1.[Cu+2] | -73.8% (active)
26 | Fc1ccccc1Nc1ccc2nnc(-c3ccncc3)n2n1 | 93.1%
27 | O=C1c2ccccc2C(=O)c2c(Nc3ccc(CCO)cc3)ccc(O)c21 | 93.3%
28 | CCOC(=O)C1=C(C)N2C(=NC3=C(CCCC/C3=C\c3ccccc3)C2c2ccccc2)S1 (stereo not given) | 95.5%
29 | CCN(CC)CCCNc1ccc(C)c2sc3ccccc3c(=O)c12 | 53.8%
30 | CCOC(=O)c1cnn(CC(O)c2ccc(F)cc2)c1NC(=O)Nc1ccccc1F (stereo not given) | 98.4%
31 | COc1ccc2nc(-n3nc(C)cc3C)c(-n3nc(C)cc3C)nc2c1 | 97.1%
32 | COc1ccc(OC2=C(C#N)C(=N)N3c4ccccc4Sc4ccccc4C3N2)cc1 (stereo not given) | 87.9%
33 | COc1ccc(Cn2c(Br)c3c(c2-c2cc(OC)c(OC)c(OC)c2)CCc2sc(N)nc2-3)cc1 | 38.1%
34 | O=C1c2c(c3c4cc(Br)ccc4[nH]c3c3ccc4ccccc4c23)C(=O)N1O | 95.7%
35 | O=C1Nc2ccc(Cl)cc2/C1=N/N=C(c1ccccc1)c1ccccc1 | 93.9%
36 | O=C(NCc1ccco1)C1CCN(S(=O)(=O)c2ccc(Cl)cc2)CC1 | 77.9%
37 | CC(=O)Nc1ccccc1-c1n[nH]c(=O)[nH]c1=O | 102%
38 | COc1ccc(-n2c(SCc3cc(OC)c(OC)c(OC)c3)nc3ccc(C)cc3c2=O)c(OC)c1 | 17.8%
39 | NC(=O)c1nc2c([nH]c1=O)CCCC2 | 104%
40 | Clc1ccc(Nc2nc(Nc3ccccc3)nc(Nc3ccc(-c4cc(-c5ccc(Cl)cc5)on4)cc3)n2)cc1 | 72.2%
